Screening results from PubChem BioAssay.
Shown are actives, neighbours in structure and some others; about 1.3% of the full set was active somewhere.
COUP-TFII inh: inhibitors of human COUP-TFII (NR2F2) | P24468 | HEK293T NGFI-A luciferase reporter, luminescence | inhibition, % at 8.6 µM | 370,000 tested, 0.7% active | AID 686940;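 active means inhibition above a per-plate cutoff, mean inhibition of test wells between control levels plus 3 SD, cut at about 38% in these data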;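 further: cells cotransfected with COUP-TFII expression vector driving the NGFI-A reporter; 0% = median of COUP-TF2 test wells and 100% = reporter-only cells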
Target sequence (P24468 whole entry, looked up): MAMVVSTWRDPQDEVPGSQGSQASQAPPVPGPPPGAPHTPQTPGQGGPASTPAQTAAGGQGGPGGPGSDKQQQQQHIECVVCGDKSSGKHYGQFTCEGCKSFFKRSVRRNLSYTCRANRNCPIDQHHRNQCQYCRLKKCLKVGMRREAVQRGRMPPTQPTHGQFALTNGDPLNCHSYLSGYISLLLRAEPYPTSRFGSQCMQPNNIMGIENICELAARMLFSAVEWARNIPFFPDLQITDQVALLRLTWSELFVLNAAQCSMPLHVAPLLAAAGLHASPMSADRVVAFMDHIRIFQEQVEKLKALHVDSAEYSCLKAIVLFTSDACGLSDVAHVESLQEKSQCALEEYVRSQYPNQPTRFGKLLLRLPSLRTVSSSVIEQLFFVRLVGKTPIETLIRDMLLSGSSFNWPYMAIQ
LRH-1 inv ag: suppresses constitutive activity of human LRH-1; HEK293T StAR-luciferase reporter, LRH-1 transfected, 24 h; 360,000 tested, 0.13% active; inhibition, % at 3.6 µM; O00482;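 active means inhibition above the mean inhibition of all tested compounds plus 3 SD, cut at about 73% in these data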;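 further: 0% = DMSO wells and 100% = reporter-only cells lacking LRH-1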
Gli-Sufu block: Gli-Sufu pathway antagonism. AID 588413. 340,000 tested, 0.74% active. Sufu-KO-LIGHT fibroblasts, Gli luciferase reporter luminescence. inhibition, % at 5 µM;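 active means inhibition above about 55%, limit read from the data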;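 further: 0% = DMSO-treated cells and 100% = wells with medium but no cells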
SRC3 inh: human NCOA3 inhibition; HEK293 GAL4-SRC3 luciferase reporter, luminescence; Q9Y6Q9; AID 588352; 360,000 tested, 0.17% active; inhibition, % at 3.6 µM;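 active means inhibition above a per-campaign cutoff, the mean of all compounds plus 3 SD, cut at about 60% in these data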;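 further: 0% = DMSO-treated cells and 100% = gossypol-treated cells at 36 µM; higher means less SRC3-driven luciferase light from the GAL4 reporter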
SRC1 inh: human NCOA1 inhibition; HEK293 GAL4-SRC1 luciferase reporter, luminescence; inhibition, % at 3.6 µM; 360,000 tested, 0.12% active; AID 588354;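 active means inhibition above the campaign mean plus 3 SD, with each screening campaign given its own cutoff, cut at about 60% in these data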;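 further: 0% = DMSO treated cells and 100% = gossypol at 36 µM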
NCOA2 inhibitor: human SRC2 (NCOA2) inhibition. Q15596. HEK293 GAL4-SRC2 luciferase reporter, luminescence. inhibition, % at 9 µM. 370,000 tested, 0.17% active. AID 651957;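 active means inhibition above the mean inhibition of all tested compounds plus 3 SD, set per campaign, cut at about 52% in these data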;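 further: 0% = DMSO treated cells and 100% = cells given Gossypol at 36 µM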
Gli-Sufu confirm: confirmation of Gli-SUFU pathway antagonists. shares compounds with Gli-Sufu block. Sufu-KO-LIGHT cells, Gli luciferase reporter, luminescence. inhibition, % at 5 µM. 2,500 tested, 40% active;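 active means mean inhibition at 5 µM reaching about 45%, limit read from the data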;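 further: plate controls were DMSO-treated cells for no effect and wells lacking cells for full effect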
Gli cytotox: cytotoxic in Gli-SUFU antagonist counter-screen | shares compounds with Gli-Sufu block | Sufu-KO-LIGHT cells cytotoxicity, ATP luminescence | cytotoxicity, % at 5 µM | 2,500 tested, 32% active;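 active means mean cytotoxicity at 5 µM above about 25%, limit read from the data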;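 further: cells exposed to compound overnight for roughly 16 to 18 hours; plate controls were DMSO wells with cells for no effect and medium without cells for full effect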
Wnt3a cs: Wnt3a reporter inhibition counter-screen. shares compounds with Gli-Sufu block. Wnt-LIGHT cells, Wnt3a-driven luciferase reporter, luminescence. inhibition, % at 6.25 µM. 2,500 tested, 20% active. AID 651995;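 active means mean inhibition above about 25%, limit read from the data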
* hit, by the source's call; · = not tested or not shown.

SMILES | COUP-TFII inh | LRH-1 inv ag | Gli-Sufu block | SRC3 inh | SRC1 inh | NCOA2 inhibitor | Gli-Sufu confirm | Gli cytotox | Wnt3a cs
CN(C)c1ccc(-c2nc3ncc(Cl)cc3[nH]2)cc1 | 35 | · | · | · | · | 31 | · | · | ·
CCOC(=O)CNC1CC(=O)N(c2ccc(Br)cc2)C1=O (stereo unspecified) | -17 | 6 | 77* | -16 | -9 | 8 | 15 | 14 | -9
CCCCCCCC/C=C\CCCCCCCC(=O)NCCO | 13 | 19 | -7 | 23 | 3 | 12 | · | · | ·
CCCCCCCCN1C(=O)[C@@H](CC(=O)N2CCSCC2)C[C@@]2(C(=O)OC)C1=C[C@H](C(C)C)O[C@@H]2C1CC1 | 4 | · | · | · | · | 11 | · | · | ·
CCCCOc1ccc(C(=O)NC2CCCCN(Cc3ccc(Cl)cc3)C2=O)cc1 (stereo unspecified) | 14 | · | · | · | · | 14 | · | · | ·
COc1ccc(C(C)=O)cc1CSc1nnc(C)s1 | -9 | 13 | 2 | -1 | -12 | -21 | · | · | ·
CCOc1c(CNCCN2CCOCC2)cccc1OC | 18 | 25 | 52 | 14 | 4 | -2 | 30 | -1 | 23
CN1CCCN(C(=O)C2CCCN(C(=O)c3ccc4c(c3)NC(=O)CS4)C2)CC1 (stereo unspecified) | -11 | · | · | · | · | -28 | · | · | ·
Nc1ccc(Br)cc1-c1nc2ccccc2[nH]c1=O | 0 | -17 | 52 | -21 | -7 | -47 | 69* | 34* | 7
CC(=O)N[C@@H]1C[C@@H]2O[C@H](CO)CC[C@@H]2O[C@@H]1CCc1ccc(C#CC2(O)CCCC2)cc1 | -5 | · | · | · | · | -19 | · | · | ·
CC(C)C[C@H]1COc2ccc(Cl)cc2S(=O)(=O)N1Cc1cn(Cc2ccc(C(F)(F)F)cc2)nn1 | 0 | · | · | · | · | 5 | · | · | ·
Cc1ccc(-c2cc(C(=O)N/N=C/c3cccnc3)c3ccccc3n2)cc1C | -11 | -58 | -43 | -65 | -66 | -23 | · | · | ·
O=C(CN(C(=O)c1csnn1)c1ccc(Cl)cc1)NCc1ccc2c(c1)OCO2 | 22 | -26 | 53 | 13 | 4 | -22 | 2 | 5 | -12
Cc1ccc(OCc2nnc(SCC(=O)c3ccc4ccccc4c3)n2-c2ccc(Cl)cc2)cc1 | 0 | · | · | · | · | 1 | · | · | ·
CCCCCC(=O)Nc1sc(C)c(C)c1C#N | -30 | -28 | 66* | 0 | -10 | -11 | 12 | 2 | -37
CC(=O)Nc1cccc(NC(=O)CCn2cnc3cc(C)c(C)cc32)c1 | -1 | -5 | 58* | 6 | -5 | -9 | 11 | 6 | -57
O=C(NN=C/C=C/c1ccco1)c1cc(-c2ccc(Cl)cc2)n[nH]1 | 3 | · | · | · | · | -6 | · | · | ·
Cc1ccc(-c2nnc(SCC(=O)Nc3ccc(OCc4ccccc4)cc3)n2-c2ccc(Cl)cc2)cc1 | 6 | · | · | · | · | -4 | · | · | ·
CCOC(=O)N1C(=O)C[C@](Sc2ccc(OC)cc2)(C(=O)N2CCOCC2)[C@H]1c1ccc(OC)cc1 | -5 | · | · | · | · | -1 | · | · | ·
O=C(CCSc1nnc2scc(-c3ccccc3)n12)NCc1ccc2c(c1)OCO2 | -12 | -2 | -4 | 11 | 0 | -10 | · | · | ·
O=[N+]([O-])c1cccc(-c2nnc(C34CC5CC(CC(C5)C3)C4)o2)c1 | 4 | 5 | 77* | 9 | 10 | 16 | 11 | 7 | -14
CC(=O)N1c2cc(S(=O)(=O)N3CCN(c4ccccc4F)CC3)c(Br)cc2CC1C (stereo unspecified) | 13 | · | · | · | · | 19 | · | · | ·
Cc1c(C(=O)Nc2ccc(-c3nnc4n3CCCCC4)cc2)oc2ccc(Br)cc12 | 11 | -50 | 52 | 16 | -7 | -10 | 32 | 13 | -97
CCc1nc(C)cn1S(=O)(=O)c1cc(C)c(OC)cc1C | -9 | -31 | 1 | -2 | -17 | -11 | · | · | ·
Cc1ccc(C(=O)N/N=C\C=C\c2ccc(Br)cc2)cn1 | -15 | 22 | 51 | 14 | -2 | -19 | 27 | 5 | -4
SMILES | COUP-TFII inh | LRH-1 inv ag | Gli-Sufu block | SRC3 inh | SRC1 inh | NCOA2 inhibitor | Gli-Sufu confirm | Gli cytotox | Wnt3a cs
S=C(Nc1ccc2nc(-c3ccccn3)c(-c3ccccn3)nc2c1)N1CCCCC1 | · | -16 | 54 | -26 | -35 | · | 31 | 11 | 3
CCOC(=O)c1c(NC(=O)COc2cccc3c2CCN(C)C3=O)sc2c1CCC2 | 8 | -7 | 58* | 39 | 11 | 9 | 43 | 8 | 15
O=C(C1CCCN1S(=O)(=O)c1cccc2nsnc12)N1CCN(c2ccc(F)cc2)CC1 (stereo unspecified) | -18 | -6 | 58* | 15 | 7 | -4 | 20 | -10 | -25
CCc1nc(N)nc(N)c1-c1ccc(N(C)Cc2ccccc2)c([N+](=O)[O-])c1 | 11 | 52 | 63* | 42 | 50 | 7 | 49* | 21 | 17
COc1cccc(C(=O)C2CCCN(C(=O)c3ccc(C#CC(C)(C)O)cc3)C2)c1 (stereo unspecified) | 18 | 2 | 60* | 8 | -10 | -10 | 18 | 14 | -45
CCN(CC)Cc1cc2ccccc2c2c1COC2 | 3 | 18 | 94* | 10 | -5 | -37 | 13 | 8 | -16
CC(C)(C)c1nnc(N/N=C/c2ccccc2O)n(N)c1=O | 14 | -16 | 61* | 79* | 70* | 33 | 71* | 51* | 55*
CN(C)S(=O)(=O)c1ccc(NC(=O)Cc2ccc(S(=O)(=O)N3CCOCC3)s2)cc1 | 3 | 2 | 22 | 11 | -18 | -1 | · | · | ·
O=C(c1cc(COc2ccc3ncccc3c2)on1)N1CCCC(O)C1 (stereo unspecified) | 28 | 1 | 29 | 16 | 8 | 11 | · | · | ·
CCOC(=O)c1sc2nc(CC(=O)OC)nc(NCCN(CC)CC)c2c1C | 7 | 7 | 2 | 13 | -24 | 7 | · | · | ·
COc1ccc(-n2c(SCC(=O)Nc3ccccc3-c3ccccc3)nnc2-c2ccccn2)cc1 | 21 | · | · | · | · | 10 | · | · | ·
COc1cccc(CNC(=O)C(NS(=O)(=O)c2ccc3c(c2)CCN3C(C)=O)C(C)C)c1 (stereo unspecified) | 6 | -1 | 61* | -38 | -34 | -31 | -3 | 24 | -31
c1ccc(C[C@H]2CN=C(Nc3ccccc3)N2CCC2CCCC2)cc1 | 0 | 15 | 24 | 12 | 0 | -12 | · | · | ·
CCCCCCc1cc2cc(C(=O)Nc3ccccc3)c(=O)oc2cc1O | -14 | 11 | 73* | 11 | 4 | -18 | 64* | 30* | 79*
CCOc1ccc(OCc2ccc(C(=O)NC(C)(C)C)o2)cc1 | 8 | -8 | 53 | -50 | -29 | 24 | 13 | 12 | -20
